# Source: PubChem (National Center for Advancing Translational Sciences (NCATS))
# In the library only some 4.8% were active in any assay of this set; here they are far more common.
# TGFb inhibitor = blocks TGF-b signaling. HepG2 CAGA-GFP TGF-b/SMAD3 reporter, GFP fluorescence, 18 h; TGF-beta stimulated, 500 pg/mL final. Potency, µM (titrated, usually from 46.1 µM), hits mostly inhibitors. 1.2% of 410,000 active; note: nearly all actives have a fitted effect of over 65% in size
#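 HEPG2 CAGA-GFP cells (1000/well, DMEM with 1% FBS) were pre-incubated 2 h at 37 degrees C, given compound by pin tool, then stimulated with TGF-beta at 500 pg/mL final for 18 h before per-cell GFP fluorescence imaging.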
# D3 antag = D3 dopamine receptor (human) antagonism; P35462; max response, negative = inhibition, %; AID 652054; 2.5% of 360,000 active; D3R cells, DiscoveRx beta-arrestin luminescence, antagonist mode; active compounds read low; in the data active = max response below about -50%; inconclusive = no clear call, values can overlap the other calls
# Target sequence (P35462 whole entry, looked up): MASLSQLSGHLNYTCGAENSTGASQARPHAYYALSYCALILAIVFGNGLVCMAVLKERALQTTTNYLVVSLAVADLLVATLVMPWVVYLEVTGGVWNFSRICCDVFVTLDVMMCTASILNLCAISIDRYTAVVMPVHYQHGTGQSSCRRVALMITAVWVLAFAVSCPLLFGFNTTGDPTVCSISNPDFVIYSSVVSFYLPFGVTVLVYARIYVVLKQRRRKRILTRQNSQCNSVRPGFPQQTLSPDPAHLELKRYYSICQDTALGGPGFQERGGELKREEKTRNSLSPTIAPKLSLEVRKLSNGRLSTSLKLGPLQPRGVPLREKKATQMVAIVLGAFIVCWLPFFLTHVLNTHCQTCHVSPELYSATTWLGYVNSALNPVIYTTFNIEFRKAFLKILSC
#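 Cells expressing the human receptor were seeded at 1500 cells/well, incubated overnight at 37 degrees C in 5% CO2, then exposed to library compounds with dopamine controls for 90 minutes at 37 degrees C before luminescent detection.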
# ATXN2 expr inh = ATXN2 expression inhibition; Potency, µM (series often up to 57 µM), actives largely listed as inhibitors; AID 1745845; HEK-293 ATXN2-luciferase reporter, luminescence, 24 h; 0.72% of 360,000 active; note: nearly all actives have a fitted effect of over 55% in size
#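 ATXN2-luciferase reporter cells (luciferase flanked by upstream and downstream ATXN2 gene portions) were treated 24 h at 37 °C with compounds at up to 57 uM. SteadyGlo luminescence gave expression; GF-AFC fluorescence gave viability.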
# ATXN viability = reduces viability in counter-screen for ATXN expression inhibitors; Potency, µM (highest dose often 56.7 µM), usual class: cytotoxic; 0.49% of 400,000 active; AID 651635; S2 cells (HEK-293 line with an ATXN2-luciferase reporter) viability, CellTiter-Fluor protease fluorescence, 24 h; note: nearly all actives have a fitted effect of over 40% in size
# DRD3 agonist = activates the human D3 dopamine receptor | D3R DiscoveRx beta-arrestin cells, luminescence, 90 min | 0.58% of 410,000 active | AID 652048 | max activation, %; in the data active = max activation above about 30%
#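 Agonist mode: compounds and dopamine controls were applied to plated cells for 90 min at 37 degrees C after an overnight attachment at 1500 cells/well. Luminescent read-out followed 30 - 60 minutes at room temperature with DiscoveRx detection reagent.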
# HepG2 tox-1 = kills HepG2 cells in TGF-b inhibitor counter-screen | HepG2 CAGA-GFP viability, ATP luminescence, 18 h | Potency, µM (series often up to 46.1 µM), most hits filed as cytotoxic | 0.76% of 410,000 active | AID 588856
#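 CellTiter-Glo luminescence gave cytotoxicity after 18 hours at 37 degrees C. The cells were HepG2 CAGA-GFP in 1% FBS DMEM, stimulated with 500 pg/mL TGF-beta after compound addition. %Activity was normalised to no-cell wells (complete cell-killing) and DMSO (no toxicity), and curves were fitted and classified.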
# TGFb confirm = confirmation of TGF-b signaling inhibitors in HepG2 reporter cells; Potency, µM (series often up to 46.1 µM), hits mostly inhibitors; 63% of 1,600 active; shares compounds with TGFb inhibitor; HepG2 CAGA-GFP TGF-b reporter, GFP fluorescence, 18 h; cells stimulated with TGF-beta, 500 pg/mL; note: nearly all actives have a fitted effect of over 65% in size
# HepG2 tox-2 = HepG2 cytotoxicity, TGF-b inhibitor counterscreen | shares compounds with TGFb inhibitor | HepG2 CAGA-GFP viability, ATP luminescence, 18 h; cells stimulated with TGF-beta, 500 pg/mL | Potency, µM (titrated, usually from 46.1 µM), hits mostly inhibitors | 27% of 1,600 active | AID 720535; note: nearly all actives have a fitted effect of over 70% in size
# CCL64 TGFb inh = orthogonal confirmation of TGF-b inhibitors in CCL64 cells. shares compounds with TGFb inhibitor. CCL64 CAGA-GFP reporter, TGF-b stimulated, GFP fluorescence, 18 h. Potency, µM (top dose mostly 46.1 µM), most hits filed as inhibitors. 41% of 1,600 active. AID 720536; note: nearly all actives have a fitted effect of over 65% in size
# TGFb COP inh = validation of TGF-b inhibitors in HepG2 COP promoter reporter; HepG2 COP-GFP TGF-b reporter, GFP fluorescence, 18 h; cells stimulated by added recombinant TGF-beta; Potency, µM (top dose mostly 46.1 µM), most hits filed as inhibitors; 3% of 1,600 active; shares compounds with TGFb inhibitor; AID 720537; note: nearly all actives have a fitted effect of over 70% in size
# A number is an active result; i = inactive; ? = inconclusive; nt = not tested or not shown. Unless noted, calls come from the whole dose curve; as a rule, active = well fitted curve in the direction sought with a large enough effect; inconclusive = small, poorly fitted or top-dose-only effect, or another doubt; inactive = no such curve, though single readings can be large; an effect the other way counts as inactive or inconclusive.
SMILES,TGFb inhibitor,D3 antag,ATXN2 expr inh,ATXN viability,DRD3 agonist,HepG2 tox-1,TGFb confirm,HepG2 tox-2,CCL64 TGFb inh,TGFb COP inh
COc1ccc([C@H]2CC(=O)C=C(c3ccc(Cl)c(C(F)(F)F)c3)C2)cc1,8.9µM,i,i,i,i,i,?,?,?,i
COc1ccc2oc(=Nc3cc(F)ccc3F)c(C(N)=O)cc2c1,8.9µM,i,i,i,i,i,?,i,i,i
O=[N+]([O-])c1cccc(S(=O)(=O)Nc2nc3ccccc3nc2Nc2cccc(S(=O)(=O)N3CCCCC3)c2)c1,4.5µM,i,?,?,i,i,3.3µM,6.5µM,2.9µM,i
CCc1nc2ccc(C(=O)NCc3cccs3)cn2c1N(CC)Cc1cccc(Br)c1,11µM,i,?,?,i,i,18µM,?,?,i
CN(CCOc1ccccc1)C(=O)C1CCN(C(=O)c2ccc(F)cc2)CC1,?,i,i,i,i,i,i,i,i,i
CCOC(=O)c1c(S(=O)(=O)N2CCC(C(=O)Nc3cccc(C#N)c3)CC2)c(C)n(C)c1C,i,nt,i,i,i,i,nt,nt,nt,nt
Cc1cc(C)nc(/N=C(\N)Nc2ccc(SC(F)F)cc2)n1,8.9µM,i,nt,i,i,i,i,?,?,i
CC[C@@H]1C(c2ccccc2)=NN(c2ccccc2)[C@H]1C(=O)N1CCOC1=O,?,i,i,nt,i,i,i,i,i,i
CC(C)=CCC/C(C)=C/COc1c2ccoc2cc2oc(=O)ccc12,i,nt,nt,nt,nt,i,nt,nt,nt,nt
COc1ccc(OC)c(NC(=O)NNC(=O)CCCOc2ccc(Cl)cc2C)c1,?,i,i,i,i,i,16µM,i,i,i
CCN(CC)CCNC(=O)c1ccc(Cl)c(S(=O)(=O)Nc2ccccc2OC)c1,i,i,i,i,i,i,nt,nt,nt,nt
CC(NC(=O)c1ccc(Cl)c(Cl)c1)c1ccc(-c2ccccc2)cc1 (configuration not stated),i,i,nt,i,i,i,nt,nt,nt,nt
CCCC(=O)NC(=S)Nc1cccc(Cl)c1N1CCCCC1,7.9µM,i,?,?,i,i,15µM,?,?,i
CC(=O)OC1CCC2(C)C(CCC3C4CC=C(C(C)=O)C4(C)OC(=O)CC32)C1 (configuration not stated),4µM,-94,nt,2.5µM,i,13µM,18µM,12µM,2.9µM,?
CC(C)C(N)c1csc(NC(=O)Nc2cccc(Cl)c2)n1 (configuration not stated),?,i,?,?,i,i,nt,nt,nt,nt
Cc1ccc2c(=O)c(C(=O)c3ccccc3)cn(CC(=O)NCc3ccccc3)c2n1,?,nt,i,i,i,i,nt,nt,nt,nt
COc1ccc(C(=O)Nc2ccc(C)c(S(=O)(=O)N3CCOCC3)c2)cc1S(=O)(=O)N1CCCC1,11µM,i,i,i,i,i,?,i,?,i
CCCc1nc([N+](=O)[O-])c(S(=O)(=O)c2ccccc2)n1CC(C)C,10µM,i,?,?,i,i,21µM,?,16µM,i
Cc1cccc(NC(=O)CSc2n[nH]c(-c3ccncc3)n2)c1,3.5µM,i,i,i,i,i,5.2µM,i,10µM,i
COc1ccc2c(c1)c1c(c(=O)n(-c3cc(Cl)ccc3C)c(=O)n1Cc1ccc(F)cc1)n2C,i,nt,i,i,i,i,nt,nt,nt,nt
CCOC(=O)c1cccc(NC(=O)c2ccc3snnc3c2)c1,i,nt,i,i,i,i,nt,nt,nt,nt
CC(=O)N1CCc2cc(CNC(=O)Nc3ccccc3C(F)(F)F)ccc21,i,nt,i,i,i,i,nt,nt,nt,nt
CCOC(=O)Nc1nc(-c2ccccc2)c(C(=O)c2ccc(Cl)cc2)s1,8.9µM,?,i,?,i,i,7.3µM,i,9.2µM,i
O=C(Nc1ccc(Cl)cc1)c1ccc(CN2CCc3ccccc3C2)cc1,?,i,?,?,i,i,nt,nt,nt,nt
CCOC(=O)c1sc(N2C(=O)c3oc4cc(C)c(C)cc4c(=O)c3C2c2ccc(C)cc2)nc1C (configuration not stated),i,nt,i,i,i,i,nt,nt,nt,nt
SMILES,TGFb inhibitor,D3 antag,ATXN2 expr inh,ATXN viability,DRD3 agonist,HepG2 tox-1,TGFb confirm,HepG2 tox-2,CCL64 TGFb inh,TGFb COP inh
CCOc1ccc(N/C(N)=N/c2nc(C)cc(C)n2)cc1,?,i,nt,?,i,i,i,i,?,i
Cc1cccc(N2CCN(C(=O)Cn3nc(Cc4cccnc4)c4ccccc4c3=O)CC2)c1C,?,nt,nt,nt,i,i,nt,nt,nt,nt
O=C(COc1ccccc1C(=O)Nc1cccc([N+](=O)[O-])c1)Nc1ccc(Br)cc1,?,nt,nt,nt,nt,i,nt,nt,nt,nt
CC(C)C[C@H]1CN([C@@H](Cc2ccc(O)cc2)CN2CCC[C@@H]2CN2C(=S)NC[C@@H]2Cc2ccccc2)C(=S)N1CC1CCCCCC1,10µM,i,?,?,i,i,?,i,?,i
CC(C)C[C@H]1CNC(=S)N1CC1CCCN1C[C@H](Cc1ccccc1)N1C[C@H](Cc2ccc(O)cc2)N(CC2CCCCCC2)C1=S (some centres not stated),6.3µM,i,i,i,i,i,15µM,?,5.8µM,i
CCCCC(CC)C(=O)Nc1ncc([N+](=O)[O-])s1 (configuration not stated),11µM,i,?,?,i,i,7.3µM,?,?,i
CC(C)NC(=O)CSc1nc2ccccc2c(=O)n1Cc1ccc(C(=O)NC(C)C)cc1,i,nt,i,i,i,i,nt,nt,nt,nt
C[C@@]12CCC=C[C@H]1[C@H](c1ccccc1Br)N(Cc1ccccc1)C2=O,18µM,i,i,?,i,i,18µM,?,?,i
O=[N+]([O-])c1ccc(N2CCN(Cc3ccccc3)CC2)c2c1no[n+]2[O-],3.2µM,-74,nt,3.5µM,i,3.5µM,?,4.1µM,5.2µM,?
Nc1ccc(CC(N)c2csc(Nc3nncc4ccccc34)n2)cc1 (configuration not stated),?,i,i,i,i,i,nt,nt,nt,nt
COc1ccc(/C=C2/CCCC(CN(C)C)C2=O)cc1 (configuration not stated),6.3µM,?,?,nt,i,i,2.6µM,7.3µM,4.1µM,?
CCc1ccc(CNC(=O)CCCN2C(=O)CCn3nc(-c4cccn4C)cc32)cc1,i,nt,i,?,i,i,nt,nt,nt,nt
